This assay concerns DRIVER-selected RNA biosensor (aptazyme) pool. In words: maximum fold change of ribozyme cleavage across biosensor pool versus no-compound control; higher = stronger biosensor response (ligand inhibits cleavage). Conditions: 10 µM. The method, then: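 CleaveSeq: a pool of resynthesized hammerhead-ribozyme RNA biosensors (sTRSV scaffold with randomized loops, 1,730 sequences) was T7-transcribed at 37 °C for 15-30 min with a single compound at 10 µM. Cleaved and uncleaved products were counted by NGS, and fold change of cleavage was computed against the DMSO-only condition. The value is the maximum fold change of cleavage over all biosensors in the pool. About 255 compounds were tested individually.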
`CCOC(=O)c1cnc2c(C)c(Cl)ccc2c1NCCCN1CCOCC1` registered a maximum fold change of 12.1.

In turn, `COc1ccc(-c2nn(C)c3sc(C(=O)N4CCC(C#N)CC4)cc23)cc1OC` came in with a maximum fold change of 7.42.

The molecule `CCC(C)NC(=O)Cn1cc(C=O)c2ccccc21` (stereo not given) returned a maximum fold change of 4.38.

`N#C/C(=Cc1c(Oc2ccc(c(c2)C)Cl)nc2n(c1=O)cccc2)/C(=O)N1CCCCC1`: the maximum fold change was determined as 2.6.

As to `COc1ccc(-c2cn3c4ccccc4n(N)c3n2)cc1OC`, the maximum fold change came to 3.73.

`CCOC(=O)c1cnc(SC)nc1NC(=O)CSCc1csc2c1CCCC2` returned a maximum fold change of 3.61.

In turn, `CCOc1ccc2c(c1)[N+](C)=C(/C=C/c1ccc(C(=O)OC)cc1)C2(C)C` came in with a maximum fold change of 2.67.

Regarding `CC(C)CC(NC(=O)/C(=C/c1ccco1)NC(=O)c1ccc(Br)o1)C(=O)O` (stereo not given), the maximum fold change is 1.98.

With `COc1ccc(S(=O)(=O)Nc2cccnc2)cc1`, the maximum fold change stood at 2.43.

Molecule `N=C1/C(=C\c2ccc(Br)cc2)C(=O)N=C2SC(N3CCOCC3)=NN12` had a maximum fold change of 2.79.

As to `O=C(NCc1ccc2c(c1)OCO2)c1cc(-c2ccc(Cl)cc2)n[nH]1`, the maximum fold change amounted to 3.13.

As to `CCOC(=O)C1=C(C)NC2=C(C(=O)c3ccccc32)C1c1ccc(C(F)(F)F)cc1` (stereo not given), the maximum fold change came out at 2.29.

Molecule `O=C(Cc1cn(Cc2cccc(Cl)c2)c2ccccc12)N1CCCC1` yielded a maximum fold change of 3.3.

Regarding `COc1ccc(-c2cc(-c3nc4c5c(ncn4n3)CCC5)n[nH]2)cc1`, the maximum fold change was 1.38.

`O=c1cc(-c2ccccc2)[nH]c2nc(C(F)(F)F)nn12` came in with a maximum fold change of 3.78.

The molecule `CC1CCN(CCCNC(=O)c2ccc(CS(=O)(=O)Cc3ccc(Cl)cc3)o2)CC1` displayed a maximum fold change of 2.2.

`COc1ccc2nc3oc(C(=O)NCCCN4CCC(Cc5ccccc5)CC4)cc3cc2c1` returned a maximum fold change of 5.98.

Take `Brc1ccc(/C=N/c2nc3ccccc3n2CCN2CCCCC2)cc1`: the maximum fold change was 2.07.

The molecule `COc1cccc(/C=C(\C#N)c2nc3ccccc3[nH]2)c1O` yielded a maximum fold change of 11.2.

The molecule `Cc1ccc(S(=O)(=O)NCC2CCC(C(=O)NCC(C)c3ccccc3)CC2)cc1` (stereo not given) registered a maximum fold change of 4.21.

As for `O=C(CSc1nnc(-c2ccc(Cl)s2)o1)N1CCOCC1`, the maximum fold change came out at 3.21.

As for `C=C(C)Cn1c(NCCCN2CCOCC2)nc2c1c(=O)[nH]c(=O)n2C`, the maximum fold change came out at 2.3.

Molecule `Cc1[nH]c2ccccc2c1/C=C1\C(=N)N2N=C(N3CCC(C)CC3)SC2=NC1=O` came in with a maximum fold change of 3.17.

`CCc1nc2ccc(C(=O)NCCc3ccco3)cc2nc1CC` displayed a maximum fold change of 2.69.

Turning to `CCOc1ccc(S(=O)(=O)N2CCN(Cc3ccccc3)CC2)c2cccnc12`, the maximum fold change came to 5.08.

For the molecule `c1ccc(-c2nc3cc(Oc4ccc5[nH]c(-c6ccccn6)nc5c4)ccc3[nH]2)nc1`, the maximum fold change stood at 2.66.

In turn, `O=C(NCC(=O)N1CCOCC1)c1ccccc1` gave a maximum fold change of 1.78.

As for `Cc1ccc(CS(=O)Cc2ccc(C(=O)NC(C)C)o2)cc1` (stereo not given), the maximum fold change came to 1.84.

`CC1CCN(c2ncnc3sc4c(c23)CCC(C)C4)CC1` (stereo not given) displayed a maximum fold change of 3.18.

`COc1ccc(OC)c(/C=C2/N=C(c3ccc(OC)c(Br)c3)OC2=O)c1` displayed a maximum fold change of 2.65.

Molecule `Cc1ccc(-c2noc(CCC(=O)Nc3cc(C)ccn3)n2)cc1` yielded a maximum fold change of 2.17.

With `CC1CCN(S(=O)(=O)c2ccc3c(ccn3CC(=O)NCc3ccc(OC(C)C)cc3)c2)CC1`, the maximum fold change is 2.62.

Molecule `COc1ccc(C=C2C(=O)c3ccccc3C2=O)cc1O` gave a maximum fold change of 4.65.

`COc1ccccc1/C=C1N=C(c2ccc(Br)cc2)OC1=O` had a maximum fold change of 2.7.

On to `Cc1cccc(-c2nc3n(n2)C(c2ccccc2Cl)C2=C(CC(C)(C)CC2=O)N3)c1` (stereo not given), for which the maximum fold change came to 1.83.

`COc1ccc(cc1)C1=N/C(=Cc2cc(OC)ccc2OC)/C(=O)O1` displayed a maximum fold change of 1.9.

The molecule `CCN1CCN(CCCNC(=O)c2ccc3c(c2)NC(=O)/C(=C/C(=O)c2ccc(OC)cc2)N3)CC1` came in with a maximum fold change of 8.68.

Regarding `C=CCNC(=O)c1c(C)c(C(=O)OCC)n(C)c1C`, the maximum fold change came out at 2.81.

As to `Cc1cc(NC(=O)CSc2nnc(-c3ccc(C)c(C)c3)o2)no1`, the maximum fold change amounted to 2.25.

`COc1ccc(cc1)/C=CC(=O)NCC(=O)O`: the maximum fold change is 3.29.

For the origin of these results see the supplement of paper PMC9477273.
